Many of the other results were omitted from the sample, so hits are more common in it than they were.
aSyn UTR act: Activators via SNCA 5'UTR binding, MLPCN; alpha-synuclein 5'UTR reporter, activators screen; activity score, % (tested at 7.5 µM), hits read low; 7.1% of 300,000 active; AID 1814; in the data active = activity score below about -60%
Of the large screens only hits and unclear results are named; the others gave an inactive call.

Cc1ccccc1C(=O)/C(C#N)=N/Nc1c(C)n(C)n(-c2ccccc2)c1=O	none
COc1ccc(-n2nc3cc(C)c(NC(=S)NC(=O)c4ccccc4C)cc3n2)cc1	aSyn UTR act -173
CCOC(=O)c1cnn(-c2ncnc3c2oc2ccccc23)c1N	aSyn UTR act -98
Oc1[nH]c2ccccc2c1C=Nc1ccccc1	aSyn UTR act -130
CC(C)COc1ccc(C(=O)Nc2ncn[nH]2)cc1	aSyn UTR act -66
CCN(CC)CCNC(=O)c1ccc2c(=O)n(CCc3ccccc3)c(=O)[nH]c2c1	aSyn UTR act -108.7
CN(C)S(=O)(=O)c1ccc(C(=O)Nc2ccccn2)cc1	aSyn UTR act -69.8
CCCCOc1ccc(-c2ncc(Cl)cn2)cc1	aSyn UTR act -89
Nc1cccn2c(-c3ccc(Cl)c(Cl)c3)cnc12	aSyn UTR act -183
Nc1ccccc1SC1CC(=O)N(c2ccc3c(c2)OCCO3)C1=O (stereo not drawn)	aSyn UTR act -78
O=C(Nc1ccc2c(c1)COC2=O)c1ccc(Cl)c(Cl)c1	aSyn UTR act -143.1
O=C(Cc1ccccc1)Nc1nc2ccccc2s1	aSyn UTR act -102
COc1ccc(/C=N/Nc2ncc(Br)cn2)c(OC)c1	aSyn UTR act -139
CN1CCC(C2(O)c3ccccc3CCc3ccccc32)CC1	aSyn UTR act -62
COc1cccc(Nc2nnc(SCC3CCCCO3)s2)c1 (stereo not drawn)	aSyn UTR act -76
Cc1cccc(N=C2NN=C(c3ccccc3F)CS2)c1C	aSyn UTR act -102
C(=N\Nc1nccc(-c2cccnc2)n1)/c1ccccc1	aSyn UTR act -108.0
CC(=O)Nc1cccc(/C(C)=N/NC(=O)c2ccc3c(c2)OCO3)c1	aSyn UTR act -78
COc1cccc(NC(=O)Nc2cc(C)ccc2F)c1	aSyn UTR act -73.3
COc1ccccc1/C=N/Nc1nccnc1Cl	aSyn UTR act -98
Fc1ccc(OCc2nnc(-c3ccccc3Br)o2)c(Cl)c1	aSyn UTR act -151
Cn1c(C(=O)N/N=C/c2ccccc2)cc2ccccc21	aSyn UTR act -108.2
O=C(Nc1ccc(-c2nc3c(ccc4ccccc43)o2)cc1)c1ccco1	aSyn UTR act -164.8
Cc1ccc2nc(NC(=O)Cc3cccs3)sc2c1	aSyn UTR act -166
C/C(=N\NC(=S)Nc1ccc(F)cc1)c1ccc2c(c1)OCCO2	aSyn UTR act -80.3
O=C(NCCc1cccc(Cl)c1)c1cccnc1	aSyn UTR act -84
CCOC(=O)C1(Cc2cccc(OC)c2)CCCN(C(=O)c2ccccc2C)C1 (stereo not drawn)	aSyn UTR act -84.4
CCOC(=O)c1cnn(-c2cc(C)c3ccccc3n2)c1N	aSyn UTR act -65
O=C(Nc1ccc(CN2CCOCC2)cc1)c1ccc(Br)cc1	aSyn UTR act -173
COc1ccc2oc(C(=O)NCC3CCCO3)c(C)c2c1 (stereo not drawn)	aSyn UTR act -126
COc1ccccc1C1=NN(C(=S)Nc2ccccc2)C(c2ccco2)C1 (stereo not drawn)	aSyn UTR act -154.1
Cc1c(C(=O)OC2CCCC2C)[nH]c2c1C(=O)CCC2 (stereo not drawn)	aSyn UTR act -91.7
Cc1ccc2c(c1)C(O)(CC(=O)/C=C/C=C/c1ccccc1)C(=O)N2 (stereo not drawn)	aSyn UTR act -112
Cc1nc(-n2[nH]c3c(c2=O)CCCC3)[nH]c(=O)c1Cc1ccccc1	none
COc1ccc(-c2cc3nc(C)cc(C)n3n2)cc1	aSyn UTR act -182.9
CC(=O)N=C(N)Sc1nc2ccccc2[nH]1	aSyn UTR act -135
O=C1CCCCC/C1=N/Nc1ccc(OCc2ccccc2)cc1	aSyn UTR act -74
O=C(Nc1ccccc1C(F)(F)F)c1cc(-c2ccco2)on1	aSyn UTR act -127
O=C(CCc1nnc(C2(c3ccc(Cl)cc3)CCC2)o1)N1CCCC1	aSyn UTR act -71.9
Cc1ccc(-c2nc3ccccn3c2NCc2ccc3c(c2)OCO3)cc1	aSyn UTR act -163
O=C(Nc1ncccc1O)c1ccc(Oc2ccccc2)cc1	aSyn UTR act -198
O=C(/C=C/c1ccccc1Cl)Nn1cnc2ccccc2c1=O	aSyn UTR act -137
COc1ccc(-c2nsc(SCC(=O)Nc3ccc4c(c3)OCO4)n2)cc1	aSyn UTR act -109
CC(=O)c1ccc2oc3ccccc3c(=O)c2c1	aSyn UTR act -81
CN(C)c1ccc(C2C3CCCc4ccccc4C3=NN2C)cc1 (stereo not drawn)	aSyn UTR act -134.2
CC(=O)c1c(C)[nH]c(C(=O)NCCc2cccc(C)c2)c1C	aSyn UTR act -170
Nc1ccc2nc(SCc3ccccc3F)sc2c1	aSyn UTR act -203
NS(=O)(=O)c1ccc2nc(NC(=O)c3ccc(Br)o3)sc2c1	aSyn UTR act -140.9
C/C(=N\NC(=O)c1ccco1)c1ccc(NC(=O)c2ccccc2)cc1	aSyn UTR act -126
Cc1cccc(NC(=S)NNC(=O)c2csc(C(C)C)c2)c1	aSyn UTR act -211.1
O=C(CN1C(=O)c2ccccc2S1(=O)=O)c1ccccc1F	none
CCN(CC)C(=O)c1ccc2nc3ccccc3nc2c1	none
Cc1ccccc1/C=C1\CCCc2ccccc2C1=O	aSyn UTR act -241
CN(Cc1c(F)cccc1Cl)C(=O)CNC(=O)c1sc2ccccc2c1Cl	aSyn UTR act -66.4
CC(=O)c1c(C)[nH]c(C(=O)Nc2ccc(C)cc2Br)c1C	aSyn UTR act -131
N#Cc1ccccc1NC(=O)c1ccc(-c2ccccc2Cl)o1	aSyn UTR act -128
COc1cc(CNC(=O)C2CC2)ccc1OCc1ccccc1	aSyn UTR act -97
NC(=O)c1ccccc1N/C=C/C(=O)c1ccco1	aSyn UTR act -97
CC1(C(=O)OCC(=O)Nc2ccc3ccccc3c2)CC1(Cl)Cl (stereo not drawn)	aSyn UTR act -78
CCOC(=O)c1ccc(CSc2nnc(N)s2)cc1	aSyn UTR act -73.6
Cc1ccc(C(=O)N(CCN2CCCCC2)CC2CCCN(C3CCCC3)C2)s1 (stereo not drawn)	aSyn UTR act -77
CCCC(=O)c1ccc(N2CCOCC2)c(F)c1	aSyn UTR act -97.4
O=c1[nH]nc(Cc2ccc3ccccc3n2)c2ccccc12	aSyn UTR act -70.8
CCCCOc1ccc(C(=O)Nc2cccc(C)n2)cc1	aSyn UTR act -68
COc1cccc(Nc2nc(-c3cccnc3)cs2)c1	aSyn UTR act -173.1
O=C(CSc1ccccc1)Nc1ccc2sccc2c1	aSyn UTR act -78
c1cncc(Nc2nc(-c3cccnc3)cs2)c1	aSyn UTR act -71.6
COc1ccc2c(c1)O/C(=C\c1sccc1C)C2=O	aSyn UTR act -198
Cc1ccc(OCCn2nnc3ccccc32)cc1C	aSyn UTR act -200
CCc1nnc(NC(=O)Nc2ccc(Cl)cc2)s1	aSyn UTR act -66
CCCOc1ccc(C(=O)Nc2nc(C)c(Cc3ccc4c(c3)OCO4)s2)cc1	aSyn UTR act -68
Cc1cccc(CSc2cn(CC(=O)N3CCOCC3)c3ccccc23)c1	aSyn UTR act -129.9
Cn1nnnc1SCc1ccc(C(=O)Nc2ccccc2F)cc1	aSyn UTR act -86
O=C(CC(SCCO)c1ccc2c(c1)OCO2)c1cccs1 (stereo not drawn)	aSyn UTR act -193
Nc1c(-c2ccc(Cl)cc2)cnc2c(-c3ccc(F)cc3)cnn12	aSyn UTR act -95.2
COC(=O)c1cn[nH]c1NC(=S)Nc1ccc(Cl)c(Cl)c1	aSyn UTR act -101
COc1cc(OC)cc(C(=O)/C=C2\Sc3ccccc3N2C)c1	aSyn UTR act -154
Nc1nc(-c2ccc(Cl)cc2)nnc1-c1ccc(Br)cc1	aSyn UTR act -178
COc1ccc(-c2nn(-c3ccccc3)cc2/C=N/NC(=O)c2ccc3c(c2)OCO3)cc1	aSyn UTR act -116
